# Data taken from PubChem BioAssay (NCATS).
# Records with an inconclusive call do not appear. Entries that show only a call come without a potency. Unmarked numbers belong to inactive results. Activity calls are given as the source filed them. Unless noted, calls follow the shape of the dose curve; as a rule, active = well fitted curve in the direction sought with a large enough effect; inconclusive = small, poorly fitted or top-dose-only effect, or another doubt; inactive = no such curve, though single readings can be large; an effect the other way counts as inactive or inconclusive.
# Columns and labels:
# [1] = biological target: Cytochrome P450 2C9 (Homo sapiens) (UniProt P11712); experiment: qHTS Assay for Inhibitors and Substrates of Cytochrome P450 2C9 (AID 883); also: nearly all actives have a fitted effect of over 60% in size; also: potency is read from the fitted curve at half-maximal effect
# Chain of Cytochrome P450 2C9 (Homo sapiens) (P11712 whole entry, looked up): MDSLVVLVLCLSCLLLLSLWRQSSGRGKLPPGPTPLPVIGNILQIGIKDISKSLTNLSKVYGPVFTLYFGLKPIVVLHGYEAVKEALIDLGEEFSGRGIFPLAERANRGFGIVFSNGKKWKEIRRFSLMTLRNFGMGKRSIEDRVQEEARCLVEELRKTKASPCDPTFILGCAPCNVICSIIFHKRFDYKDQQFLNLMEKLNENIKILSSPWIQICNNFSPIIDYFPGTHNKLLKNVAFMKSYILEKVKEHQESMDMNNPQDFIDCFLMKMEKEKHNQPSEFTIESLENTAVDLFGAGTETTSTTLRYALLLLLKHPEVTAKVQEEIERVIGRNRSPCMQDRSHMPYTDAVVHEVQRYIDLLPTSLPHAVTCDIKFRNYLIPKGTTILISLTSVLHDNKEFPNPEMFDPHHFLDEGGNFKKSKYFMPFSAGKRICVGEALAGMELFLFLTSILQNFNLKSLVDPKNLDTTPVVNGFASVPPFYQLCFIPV
# How it was run: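 Luminescent read-out of deoxyluciferin hydroxylation, normalized to 57uM sulphaphenazole (AC100). Reaction: 10nM enzyme, 100uM Luciferin-H (equal to KM), 25mM KPO4, 10 min compound preincubation, then 60 min with NADPH regeneration, both at 37C.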
# [2] = Cell Viability - BJ (AID 421; calls by dose curve;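 also: potency is read from the fitted curve at half-maximal effect; cells exposed to compound for 40 hours at 37 °C before readout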); conditions: BJ fibroblast viability, qHTS
# How it was run: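 Normal human BJ foreskin fibroblasts, 1500/well in complete medium, treated 40 hr at 37 °C. Cellular ATP by CellTiter-Glo luminescence; normalized to DMSO and 100 uM tamoxifen, AC50 from Hill fit.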
# [3] = Cell Viability - Jurkat (AID 426;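 active = dose-dependent loss of cell ATP signal giving a full or clear fitted curve, ranked by lower potency value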; also: potency is read from the fitted curve at half-maximal effect); conditions: qHTS
# How it was run: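 qHTS, 1536-well; Jurkat E6-1, 5000 cells/well, complete medium; cpd 40 hr, 37 °C; CellTiter-Glo 20 min RT; luminescence. AC50 by Hill fit.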
# [4] = Cell Viability - Hek293 (AID 427;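 active = compounds whose dose-response curve shows a full or clear partial loss of cell viability, called from curve shape rather than a numeric limit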;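 also: potency is read from the fitted curve at half-maximal effect; cells exposed to compound for 40 hours at 37 °C before reading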); conditions: qHTS
# How it was run: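 HEK293 cells in complete medium were exposed to compound for 40 hr at 37 °C, then cellular ATP was read by CellTiter-Glo luminescence. Data were normalized to DMSO (basal) and 100 uM tamoxifen (100% inhibition), and AC50 came from Hill fits.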
# [5] = Cell Viability - HepG2 (AID 433; calls by dose curve;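 also: potency is read from the fitted curve at half-maximal effect; potency for ATP loss meaning cytotoxicity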); conditions: qHTS
# How it was run: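 In this qHTS format, a 40 h, 37 °C compound incubation of HepG2 cells in complete medium precedes a 20 min CellTiter-Glo step at room temperature. Tamoxifen and doxorubicin serve as positive controls; Hill-equation fits yield AC50.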
# [6] = qHTS Assay for Identification of Small Molecule Inducers of Hypoxia Response (AID 2120; active = well fitted curve in the direction sought with a large enough effect in the signal ratio, with a control signal flat, not every such curve was filed as active; the % refers to the signal ratio)
# How it was run: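 ME-180 HRE-bla cells plated in Opti-MEM/0.5% dialyzed FBS, rested 4-5 h, then dosed with compound titrations by pin tool. After 17 h at 37 degrees C, CCF4 dye loaded 2.5 h at RT; 460/530 nm ratio gave %Activity and AC50.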
# [7] = S16 Schwann cell PMP22 intronic element firefly luciferase assay (AID 624032); also: nearly all actives have a fitted effect of over 30% in size
# How it was run: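 Luciferase reporter of PMP22 intronic-element expression in stably transfected S16 rat Schwann cells, read by ONE-Glo luminescence after 24 h compound exposure at 37 C. Activity scaled between DMSO (0%) and positive-control PTC124; concentration-effect curves quality-classified.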
# AA1029 = experiment: qHTS profiling for inhibitors of Plasmodium falciparum proliferation (AID 504749); also: nearly all actives have a fitted effect of over 60% in size; conditions: P. falciparum in erythrocytes, SYBR Green DNA, 72 h; series mostly up to 12.8 µM
# How it was run: (§1)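 Infected RBCs, 0.3% parasitemia/2.5% Hct final; cpd 72 h, 37 C, 5% CO2; lysis buffer with saponin/triton/SYBR Green I, o/n RT dark; FI 485/535; norm. to artemisinin (0.29 uM) and DMSO.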
# CP211 = experiment: as above; conditions: P. falciparum in erythrocytes, SYBR Green DNA, 72 h; series mostly up to 12.8 µM
# How it was run: as §1
# CP260 = experiment: as above; conditions: P. falciparum in erythrocytes, SYBR Green DNA, 72 h; series mostly up to 12.8 µM
# How it was run: as §1
# CP268 = experiment: as above; conditions: P. falciparum in erythrocytes, SYBR Green DNA, 72 h; series mostly up to 12.8 µM
# How it was run: as §1
# CP297 = experiment: as above; conditions: P. falciparum in erythrocytes, SYBR Green DNA, 72 h; series mostly up to 12.8 µM
# How it was run: as §1
# CP315 = experiment: as above; conditions: P. falciparum in erythrocytes, SYBR Green DNA, 72 h; series mostly up to 12.8 µM
# How it was run: as §1
# DIV14 = experiment: as above; conditions: P. falciparum in erythrocytes, SYBR Green DNA, 72 h; series mostly up to 12.8 µM
# How it was run: as §1
# N140 = experiment: as above; conditions: P. falciparum in erythrocytes, SYBR Green DNA, 72 h; series mostly up to 12.8 µM
# How it was run: as §1
# TAB165 = experiment: as above; conditions: P. falciparum in erythrocytes, SYBR Green DNA, 72 h; series mostly up to 12.8 µM
# How it was run: as §1
# [8] = Viability counterscreen for agonist of constitutive androstane receptor (CAR) against the NCATS DSHEA and TCM libraries (AID 1794838);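 also: HepG2 cells with CYP2B6 reporter and hCAR plus 0.75 µM PK11195 antagonist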
# How it was run: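 Multiplexed counterscreen: after 24 h compound exposure with 0.75 uM PK11195, HepG2-CYP2B6-hCAR viability was quantified fluorimetrically (CellTiter-Fluor, 405/540 nm) prior to the ONE-Glo luciferase read.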
# [9] = biological target: Cytochrome P450 2C19 (Homo sapiens) (UniProt P33261); experiment: qHTS for inhibitors of CYP2C19 against the NCATS DSHEA and TCM libraries (AID 1919974);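 also: luminescence from luciferin released by CYP2C19 oxidation of a pro-luciferin substrate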; also: potency is read from the fitted curve at half-maximal effect
# Chain of Cytochrome P450 2C19 (Homo sapiens) (P33261 whole entry, looked up, canonical isoform): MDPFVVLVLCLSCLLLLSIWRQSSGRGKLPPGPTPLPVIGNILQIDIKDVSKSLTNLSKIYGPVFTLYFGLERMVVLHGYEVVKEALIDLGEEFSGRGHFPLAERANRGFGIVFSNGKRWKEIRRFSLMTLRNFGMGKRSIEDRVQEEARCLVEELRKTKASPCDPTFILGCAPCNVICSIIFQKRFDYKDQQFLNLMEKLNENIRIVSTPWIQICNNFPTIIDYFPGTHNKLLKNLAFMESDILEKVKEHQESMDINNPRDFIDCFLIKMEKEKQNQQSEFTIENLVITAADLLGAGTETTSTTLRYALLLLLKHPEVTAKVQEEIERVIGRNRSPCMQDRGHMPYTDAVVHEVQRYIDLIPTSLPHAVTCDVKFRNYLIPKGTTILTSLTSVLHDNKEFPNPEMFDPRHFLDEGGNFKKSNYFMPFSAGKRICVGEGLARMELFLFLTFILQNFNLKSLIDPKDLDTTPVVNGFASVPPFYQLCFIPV
# How it was run: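 Read-out is luminescence after P450-Glo detection (30 min, RT). Before that: 15 min compound–enzyme preincubation, then 30-45 min reaction with 1x NADPH regeneration solution, substrate concentration isoform-specific.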
# [10] = biological target: Nuclear receptor subfamily 1 group I member 2 (Homo sapiens) (UniProt O75469); experiment: Dual reporter qHTS for agonist of Pregnane X Receptor (hPXR) against the NCATS DSHEA and TCM libraries: Luminescence readout (AID 1920059)
# Chain of Nuclear receptor subfamily 1 group I member 2 (Homo sapiens) (O75469 whole entry, looked up): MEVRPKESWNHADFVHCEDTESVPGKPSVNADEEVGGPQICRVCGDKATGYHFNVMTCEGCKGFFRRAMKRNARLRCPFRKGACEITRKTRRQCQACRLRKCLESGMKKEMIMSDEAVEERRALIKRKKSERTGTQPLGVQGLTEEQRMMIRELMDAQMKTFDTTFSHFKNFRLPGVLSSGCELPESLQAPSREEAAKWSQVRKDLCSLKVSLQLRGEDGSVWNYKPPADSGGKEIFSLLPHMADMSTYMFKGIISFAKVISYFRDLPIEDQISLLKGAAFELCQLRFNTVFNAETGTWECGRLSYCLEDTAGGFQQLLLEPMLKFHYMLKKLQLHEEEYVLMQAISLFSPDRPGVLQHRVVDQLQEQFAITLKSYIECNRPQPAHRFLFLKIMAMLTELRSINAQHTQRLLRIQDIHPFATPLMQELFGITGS
# How it was run: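 Luminescent PXR reporter read (ONE-Glo) after a CellTiter-Fluor viability read, following 24 h, 37C treatment of HepG2 cells stably carrying hPXR-Luc.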
# [11] = biological target: ATP-dependent 6-phosphofructokinase (Trypanosoma brucei brucei) (UniProt O15648); experiment: qHTS Assay to Find Inhibitors of T. brucei phosphofructokinase: hit validation (AID 492961);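 also: luminescence reports ADP formed as PFK phosphorylates fructose-6-phosphate with ATP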
# Chain of ATP-dependent 6-phosphofructokinase (Trypanosoma brucei brucei) (O15648 whole entry, looked up): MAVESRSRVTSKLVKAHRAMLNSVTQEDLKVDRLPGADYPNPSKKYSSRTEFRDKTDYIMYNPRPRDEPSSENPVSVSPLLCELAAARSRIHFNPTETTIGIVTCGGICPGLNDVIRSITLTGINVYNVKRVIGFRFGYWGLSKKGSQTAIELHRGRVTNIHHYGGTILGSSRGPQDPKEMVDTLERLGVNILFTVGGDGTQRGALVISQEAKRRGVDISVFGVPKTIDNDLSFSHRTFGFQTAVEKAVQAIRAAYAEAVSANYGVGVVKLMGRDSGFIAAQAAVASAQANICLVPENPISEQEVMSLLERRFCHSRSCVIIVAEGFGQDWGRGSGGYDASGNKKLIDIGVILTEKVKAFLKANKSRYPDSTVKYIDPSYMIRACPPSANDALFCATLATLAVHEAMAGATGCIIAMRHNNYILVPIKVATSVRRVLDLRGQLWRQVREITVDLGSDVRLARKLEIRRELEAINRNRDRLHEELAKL
# How it was run: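 ADP-Glo luminescence read-out of ADP formed by 1.25 nM PFK from 0.1 mM ATP and 0.5 mM F6P (TEA pH 8.0, 45 min, RT). Compounds titrated; activity normalized to no-enzyme and full-enzyme controls.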
smiles,measurement,setting,value
COc1cccc(-c2ccc3ncnc(NCCc4c[nH]c5ccc(OC)cc45)c3c2)c1,Potency,[1],0.398 µM (active)
Cc1occc(=O)c1O,Potency,[2],> 92 µM
same,Potency,[3],> 92 µM
same,Potency,[4],> 92 µM
same,Potency,[5],> 92 µM
same,outcome,[6],inactive
O=C(Cc1cccs1)NC1C(=O)N2C(C(=O)[O-])=C(C[n+]3ccccc3)CSC12 (centres undefined),Potency,[7],inactive
same,Potency,AA1029,inactive
same,Potency,CP211,inactive
same,Potency,CP260,inactive
same,Potency,CP268,inactive
same,Potency,CP297,inactive
same,Potency,CP315,inactive
same,Potency,DIV14,inactive
same,Potency,N140,inactive
same,Potency,TAB165,inactive
O=C(/C=C/c1ccc(O)c(O)c1)OC(Cc1ccc(O)c(O)c1)C(=O)O (centres undefined),outcome,[8],inactive
same,Potency,[9],3.55 µM (active)
same,outcome,[10],inactive
O=c1cc(-c2ccc(O)cc2)oc2cc(O[C@H]3OC(CO)C(O)C(O)C3O)cc(O)c12 (some centres undefined),outcome,[8],inactive
same,Potency,[9],inactive
same,outcome,[10],inactive
CC1=CC(=O)CC(C)(C)C1(O)/C=C/C(C)=C\C(=O)O (centres undefined),Potency,[2],> 92 µM
same,Potency,[3],> 92 µM
same,Potency,[4],> 92 µM
same,Potency,[5],> 92 µM
same,outcome,[6],inactive
COC(=O)C1=CO[C@@H](C)[C@H]2CN3CCc4c([nH]c5ccccc45)[C@@H]3C[C@H]12,outcome,[8],inactive
NC(Cc1c[nH]c2ccccc12)C(=O)O (centres undefined),Potency,[9],3.16 µM (active)
same,outcome,[10],inactive
CC(C)N1CCN(c2ccc(OC[C@@H]3CO[C@@](Cn4cncn4)(c4ccc(Cl)cc4Cl)O3)cc2)CC1,outcome,[11],inactive
same,Potency,[7],inactive
same,Potency,AA1029,inactive
same,Potency,CP211,inactive
same,Potency,CP260,inactive
same,Potency,CP268,inactive
same,Potency,CP297,inactive
same,Potency,CP315,inactive
same,Potency,DIV14,inactive
same,Potency,N140,inactive
same,Potency,TAB165,inactive
C[C@@H]1CCC[C@H](C)N1NC(=O)c1ccc(Cl)c(S(N)(=O)=O)c1,outcome,[11],inactive
same,Potency,[7],inactive
same,Potency,AA1029,inactive
same,Potency,CP211,inactive
same,Potency,CP260,inactive
same,Potency,CP268,inactive
same,Potency,CP297,inactive
same,Potency,CP315,inactive
same,Potency,DIV14,inactive
same,Potency,N140,inactive
same,Potency,TAB165,inactive
COS(C)(=O)=O,Potency,[2],> 92 µM
same,Potency,[3],> 92 µM
same,Potency,[4],> 92 µM
same,Potency,[5],> 92 µM
same,outcome,[6],inactive
COc1ccc2ccc(=O)oc2c1,outcome,[8],inactive
same,Potency,[9],inactive
same,outcome,[10],inactive
C[N+](C)(C)CC(O)CC(=O)O (centres undefined),outcome,[11],inactive
same,Potency,[7],inactive
same,Potency,AA1029,inactive
same,Potency,CP211,inactive
same,Potency,CP260,inactive
same,Potency,CP268,inactive
same,Potency,CP297,inactive
same,Potency,CP315,inactive
same,Potency,DIV14,inactive
same,Potency,N140,inactive
same,Potency,TAB165,inactive
C=C[C@](C)(O)CCC=C(C)C,outcome,[8],inactive
same,Potency,[9],3.55 µM (active)
C=C(C)[C@H]1CC=C(C)C(=O)C1,Potency,[2],> 92 µM
same,Potency,[3],> 92 µM
same,Potency,[4],> 92 µM
same,Potency,[5],> 92 µM
same,outcome,[6],inactive
same,outcome,[8],inactive
same,Potency,[9],inactive
same,outcome,[10],inactive
C=CC(C)(O)CCC=C(C)C (centres undefined),Potency,[2],> 92 µM
same,Potency,[3],> 92 µM
same,Potency,[4],> 92 µM
same,Potency,[5],> 92 µM
same,outcome,[6],inactive
CN(C)CC/C=C1\c2ccccc2CSc2ccccc21,outcome,[11],inactive
same,Potency,[7],inactive
same,Potency,CP297,inactive
O=c1ccc2ccc(O)cc2o1,outcome,[10],inactive
Cc1cccc(CNc2ccnc(-c3ccccc3CN(C)C)n2)c1,"activity change, negative = inhibition",[1],13.9% [at 2.29 µM]
CN1[C@@H]2CC[C@H]1CC(OC(=O)[C@@H](O)c1ccccc1)C2 (some centres undefined),outcome,[11],inactive
same,Potency,AA1029,inactive
same,Potency,CP211,inactive
same,Potency,CP260,inactive
same,Potency,CP268,inactive
same,Potency,CP297,inactive
same,Potency,CP315,inactive
same,Potency,DIV14,inactive
same,Potency,N140,inactive
same,Potency,TAB165,inactive
COCC(=O)N1CCC2(CCN(Cc3ccncc3)CC2)CC1,Potency,[1],0.398 µM (active)
CN(C)C(=O)c1ccc(-c2nc(N(C)C)c3ccccc3n2)cc1,"activity change, negative = inhibition",[1],29.4% [at 2.29 µM]
O=C(c1cc(C(F)(F)F)cc(C(F)(F)F)c1)N1CCC2(CC1)CCN(c1ncccn1)CC2,Potency,[1],inactive
CN1CCCC[C@@H]1CCN1c2ccccc2Sc2ccc(S(C)=O)cc21 (some centres undefined),outcome,[11],inactive
same,Potency,[7],inactive
same,Potency,AA1029,inactive
same,Potency,CP211,inactive
same,Potency,CP260,inactive
same,Potency,CP268,inactive
same,Potency,CP315,inactive
same,Potency,DIV14,inactive
same,Potency,N140,inactive
same,Potency,TAB165,inactive
